FMDV inh: High Throughput Screening for Foot and Mouth Disease Virus Antivirals | 410,000 compounds, 1.2% hits | AID 1159524, 2015 | Potency, µM (top dose mostly 57.9 µM), for the others: at the top dose activity change, negative = inhibition, usual class: inhibitors | FMDV antiviral cell-based qHTS; calls by dose curve; tested in HEK293T cells; also: read-out not given here; potency is read from the fitted curve at half-maximal effect; nearly all actives have a fitted effect of over 45% in size
MARV entry inh: qHTS for inhibitors of binding or entry into cells for Marburg Virus | 300,000 compounds, 1.8% hits | Marburg virus pseudotyped entry inhibition, cell reporter | Potency, µM (titrated, usually from 37.8 µM), for inactives: top-dose activity change, negative = inhibition, hits mostly inhibitors; calls by dose curve; tested in HEK293 cells; also: potency is read from the fitted curve at half-maximal effect
HCMV inh: qHTS Assay for inhibitors of the human cytomegalovirus (HCMV) | HFF cells, HCMV-luciferase reporter, 72 h; hits give low values | 410,000 compounds, 4.5% hits | activity change, negative = inhibition, % at 57.5 µM; in the data active = activity change below about -60%; inconclusive = no clear call, values can overlap the other calls; inactive = above about -39%
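Compounds were evaluated in HFFs infected with an HCMV luciferase reporter virus (MOI 1 PFU/cell). Luciferase in lysates collected 72 h post infection served as the replication measure.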
LASV entry inh: qHTS for Inhibitors of binding or entry into cells for Lassa Virus; Lassa virus pseudotype entry inhibition, cell reporter; Potency, µM (doses to about 37.9 µM), for the others: top-dose activity change, negative = inhibition, hits mostly inhibitors; 300,000 compounds, 1.2% hits; AID 540256, 2011; calls by dose curve; tested in HEK293 cells; also: potency is read from the fitted curve at half-maximal effect; nearly all actives have a fitted effect of over 50% in size
Active calls of the source: *; u = inconclusive; x = not tested or not shown; + = active, no number; [ ] = dose if it differs, or a comment. An excerpt weighted towards active compounds, which were near 6.2% of everything screened. % is scaled to controls: 0 for no effect and ±100 for the full control effect.

SMILES | FMDV inh | MARV entry inh | HCMV inh | LASV entry inh
COc1cc(C=O)ccc1OCc1cccc(Br)c1 | 50% | u | -9 | 1%
CCN(Cc1cc2cc(OC)ccc2[nH]c1=O)C(=O)c1ccncc1 | -18% | -6% | 14 | 7%
O=C(NNc1nc2c(F)cc(F)cc2s1)c1ccccc1 | 13% | u | -70* | 5%[46.1 µM]
O=C(C[n+]1ccccc1)Nc1c(Cl)cc(Cl)cc1Cl | -9% | 14%[46.1 µM] | u | 1%[46.1 µM]
CCOC(=O)c1c(C)[nH]c(C(=O)CSc2nnc(-c3ccncc3)n2CC)c1C | x | -1% | -30 | -9%
Cc1ccc(-c2ccnc3cc(C)nn23)cc1 | 26% | x | u | x
N=c1c(-c2nc3ccccc3[nH]2)cc(C(=O)c2cccs2)nn1-c1ccccc1 | u | -10% | x | 0%
COc1ccc2[nH]c(=O)c(CN(C(C)=O)C3CCCCC3)cc2c1 | x | -1% | u | -1%
Cc1cccc(S(=O)(=O)Nc2nc3ccccc3nc2OC(C)C)c1 | 30% | -19% | u | 20%
O=C(c1ccc(S(=O)(=O)Cc2ccccc2Cl)c([N+](=O)[O-])c1)N1CCOCC1 | u | u | -69* | u
COc1cccc(CNC(=O)Cc2ccc(-n3c(=O)[nH]c4ccccc4c3=O)cc2)c1 | 2% | u | -97* | u
CN1CCN(C(c2ccccn2)c2cc(Cl)c3cccnc3c2O)CC1 (stereo not drawn) | -26% | x | -14 | x
O=C(N/N=C(\Cc1ncc[nH]1)c1ccccc1)c1ccccc1 | x | x | -78* | x
CC(=O)NCC(=O)OCc1ccc([N+](=O)[O-])cc1 | -9% | 0% | 6 | 15%
CCn1nnnc1SCC(=O)N1c2ccccc2NC(=O)CC1C (stereo not drawn) | -10% | x | 3 | x
Cc1cccc(N2CCN(C(=O)c3cc4c(=O)n(C)c5ccccc5c4n3C)CC2)c1C | 32µM* | x | u | x
CC(=O)N1c2ccc(C)cc2Sc2c1ccc1ccccc21 | -23% | u | -61* | u
Cc1ccc(C2=NN(C(=O)CCl)C(c3ccco3)C2)o1 (stereo not drawn) | u | u | -100* | 14%
CC[C@@](N)(C(=O)O)c1ccc(C(=O)O)cc1 | -2% | x | x | x
O=C(Nc1nnc(SCC(=O)N2CCCc3ccccc32)s1)c1cccc2ccccc12 | -25% | 3% | -38 | -4%
Cc1nn(C(=O)Cn2cc([N+](=O)[O-])cn2)c(C)c1Cl | 2% | -4%[46.1 µM] | -16 | 5%[46.1 µM]
CCN(CCCNC(=O)CN1N=C(c2ccccc2)CCC1=O)c1ccccc1 | -8% | x | -24 | -4%[46.1 µM]
COc1ccc(OC)c(S(=O)(=O)N2CCC(C(=O)N3CCN(c4ccc(F)cc4)CC3)CC2)c1 | u | -15% | -62* | 4%
O=C(N/N=C(\Cc1ncc[nH]1)c1ccccc1)c1cccnc1 | -4% | u | u | u
O=C(NCc1ccco1)c1ccc(N2CCCCC2)c([N+](=O)[O-])c1 | 43% | 16% | -14 | 21µM*
SMILES | FMDV inh | MARV entry inh | HCMV inh | LASV entry inh
CCOC(=O)C(=O)Nc1nc(-c2ccc3c(c2)CCN3C(=O)C2CC2)c(C)s1 | 0% | 11%[46.1 µM] | 5 | 29%[46.1 µM]
CCN(C(=O)C(NS(=O)(=O)c1ccc(Br)s1)c1ccccc1)c1ccc(C)c(C)c1 (stereo not drawn) | -24% | u | -64* | u
N=c1c2c(ncn1Cc1ccco1)Oc1ccc3ccccc3c1C2c1ccccc1 (stereo not drawn) | u | 9.2µM* | 30 | u
NNC(=O)c1ccc(COc2ccc3ccccc3c2)cc1 | 47% | x | 61 | x
CCC(=O)NC(c1ccc(OC)cc1)c1c(O)ccc2ccccc12 (stereo not drawn) | 2% | x | 4 | x
Cc1ccc(NC(=O)Nc2ccc3nc(N4CCN(C)CC4)cc(C)c3c2)cc1C | -2% | x | -100* | u
N#C/C(=C/c1ccc(N2CCCCCC2)o1)c1ccc(Cl)cc1 | 25µM* | u | x | -25%
COc1ccc(CCNC(=O)CC(c2ccccc2)c2cc(C)ccc2O)cc1OC (stereo not drawn) | 18µM* | x | x | x
Cc1ccc2oc(-c3cccc(N)c3)nc2c1 | -34% | 13µM* | 155 | u
O=C(/C=C/c1ccccc1Cl)Nc1ccccc1 | -16% | 10µM* | 131 | u
CCOc1ccc(-n2c(C)c(C(C)=O)c(C(C)=O)c2C)cc1 | -23% | -1% | u | 1%
CCOc1cc2[nH]c(=O)n(CCCCCC(=O)NC(C)CC)c(=O)c2cc1OCC (stereo not drawn) | -10% | x | 15 | 24%[46.1 µM]
O=S(=O)(NCCC1=CCCCC1)c1ccc(Br)cc1 | 37% | 9% | -73* | u
COc1ccc(N(C(=O)/C=C/C(=O)Nc2cc(C)on2)C(C(=O)NC2CCCC2)c2ccccc2C)cc1 (stereo not drawn) | 20% | 9.2µM* | -64* | u
O=C(COC(=O)c1c[nH]c2ccccc12)Nc1ccccc1 | -7% | -14% | -7 | 8%
Nc1nonc1-n1nnc(C(=O)N/N=C/c2c(F)cccc2Cl)c1-c1ccc2c(c1)OCO2 | 8% | x | 0 | x
COc1ccc(C(=O)C(CN2CCCC2)c2ccccc2)cc1 (stereo not drawn) | 16µM* | u | -95* | u
C=Cn1cc[n+](CC(=O)c2ccc(Br)s2)c1 | -8% | x | 38 | x
O=C(O)c1cccc(-n2sc3ccccc3c2=O)c1 | 9% | x | -61* | x
O=C(CCNS(=O)(=O)c1ccccc1C(F)(F)F)NCC(c1ccco1)N1CCCCC1 (stereo not drawn) | -2% | -1%[46.1 µM] | -28 | 0%
Cc1cc(-n2c(C)cc(C(=O)CSc3ncnc4ccccc34)c2C)no1 | 13µM* | 9.2µM* | -78* | u
Cc1occc1C(=O)Nc1cccc(C(F)(F)F)c1 | 2% | -13% | -11 | 0%
COCCN1Cc2cccc(C(=O)Nc3ccc4c(c3)OCCO4)c2C1=O | 15% | x | -28 | x
CC(=O)O[C@H]1C(=O)[C@@]2(C)[C@H]([C@H](OC(=O)c3ccccc3)[C@]3(O)C[C@H](OC(=O)[C@H](O)[C@@H](NC(=O)c4ccccc4)c4ccccc4)C(C)=C1C3(C)C)[C@]1(OC(C)=O)CO[C@@H]1C[C@@H]2O | u | u | -70* | x
CCN(CC)S(=O)(=O)c1ccc(N2CCCCC2)c(NC(=O)/C(C#N)=C/c2ccc(OC)cc2)c1 | -28% | u | 30 | -13%
SMILES | FMDV inh | MARV entry inh | HCMV inh | LASV entry inh
COc1cc(F)ccc1-c1csc(C(NC(C)=O)c2ccccc2)n1 (stereo not drawn) | -23% | x | 38 | x
CS(=O)(=O)N(CC(=O)Nc1ccccc1C(=O)NCc1ccco1)c1ccccc1F | 18% | 1%[46.1 µM] | -36 | 14%
CCOc1cc(/C=N/NC(=O)N/N=C/c2ccc(O)c(OCC)c2)ccc1O | -27% | 7.1µM* | 25 | u
O=C(NC1CCCCC1)C(c1cccnc1)N(C(=O)CCl)c1cccc(Cl)c1 (stereo not drawn) | 7.9µM* | u | -104* | u
Cc1ccnc(NC(=O)c2oc3ccccc3c2C)c1 | -40% | u | 0 | 3.5µM*
COC1=CC(=O)[C@]2(C=C1OC)OC[C@@H]1Oc3c(ccc4c3C=CC(C)(C)O4)C(=O)[C@@H]12 | 16µM* | x | -93* | x
C/C=C(\C)C(=O)Nc1cccc(C2=NOC3(C2)C[C@@H](C(N)=O)N(C(=O)/C(C)=C/C)C3)c1 (stereo partly drawn) | 2% | x | -68* | x
O=C(c1cc(-c2ccncc2)nc2ccc(Br)cc12)N1CCN(c2ccccn2)CC1 | u | 5.6µM* | 41 | u

High-throughput results: PubChem, National Center for Advancing Translational Sciences (NCATS)
